Laboratory results: PubChem BioAssay (NCI)
This is part of a sample that, as a whole, favours compounds with a hit. Of some 79,000 tested, about 15% had one in any assay. Values without a mark were called inactive. Calls of active or inactive are those of the source. Cut-off read from the data, not from the text of the source: active = growth inhibition above about 70%; inactive = the rest.

Tests used:
[1] = NCI Yeast Anticancer Drug Screen. Data for the rad50 strain (AID 155);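 note: 0% = growth of vehicle-only cultures of the same strain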; conditions: S. cerevisiae rad50 strain growth inhibition; at 50.0 µM; active compounds read high
In short: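 Cells are treated with compound, grown, and their growth is then scored against vehicle-only cultures of the same repair-deficient yeast strain.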

[2] = NCI Yeast Anticancer Drug Screen. Data for the mec2-1 strain (AID 157); conditions: S. cerevisiae mec2-1 strain, at 50.0 µM, active compounds read high
In short: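 Readout is yeast growth inhibition, normalised to vehicle-treated controls, in the mec2-1 strain exposed to compound.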

[3] = NCI Yeast Anticancer Drug Screen. Data for the sgs1 mgt1 strain (AID 161);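 note: 0% = growth of cultures given vehicle only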; conditions: S. cerevisiae sgs1 mgt1 strain, at 50.0 µM, active compounds read high
In short: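 Percent growth inhibition was derived by comparing compound-exposed mutant yeast with vehicle-exposed cultures. The strain carries alterations in DNA damage repair.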

[4] = NCI Yeast Anticancer Drug Screen. Data for the cln2 rad14 strain (AID 165);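 note: 0% = growth equal to vehicle treated cultures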; conditions: S. cerevisiae cln2 rad14 strain, at 50.0 µM, active compounds read high
In short: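 Relative to vehicle controls, growth inhibition of compound-treated cln2 rad14 yeast was recorded.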

[5] = NCI Yeast Anticancer Drug Screen. Data for the bub3 strain (AID 167); conditions: S. cerevisiae bub3 mutant strain, at 50.0 µM, active compounds read high
In short: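 Part of a panel of yeast mutants defective in DNA damage repair or cell cycle regulation. Each strain is grown with compound, and inhibition is calculated relative to solvent-treated cultures.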

[6] = NCI Yeast Anticancer Drug Screen. Data for the mlh1 rad18 strain (AID 175); conditions: S. cerevisiae mlh1 rad18 strain growth inhibition; at 50.0 µM; active compounds read high
In short: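 Test agents were incubated with a yeast strain of defined genotype (DNA damage repair defect). Inhibition of growth was derived by comparison with vehicle-exposed cultures.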

Row | Structure (SMILES) | growth inhibition [1] | growth inhibition [2] | growth inhibition [3] | growth inhibition [4] | growth inhibition [5] | growth inhibition [6]
1 | CCCCCCCC/C=C/CCCCCCCC(=O)O | -25% | -37.2% | -20.6% | -16.8% | -16.2% | -50.9%
2 | Cc1cccc(Cl)c1NC(=O)COc1ccc(Cl)cc1 | 5.75% | 5.75% | 38.2% | 1.65% | 30.9% | 26.2%
3 | CCOC(=O)C1=C(C)Oc2cc3c(cc2C1c1cc(OC)c(O)c(OC)c1)OCO3 (stereo unspecified) | 33.8% | 1.65% | 38.5% | 9.75% | 27.4% | 50.5%
4 | CCNC(=O)OCc1c(COC(=O)NCC)c(-c2ccc(Cl)c(Cl)c2)n2c1CCC2 | 27.4% | 24.8% | 35.4% | 66.5% | 10.4% | 40.8%
5 | Cn1cnc2cc(NCCO)c([N+](=O)[O-])cc2c1=O | 11.1% | 18.9% | 4.5% | 11.4% | 24.4% | 24.3%
6 | O=S(=O)(NCCBr)c1ccccc1 | -1.5% | 2.45% | -8.9% | 11.6% | -2% | 2.05%
7 | COC(=O)CNC(=O)C1CSC(C)(C)N1 (stereo unspecified) | -5.9% | -6.65% | -15.7% | -12.2% | -1.05% | -9.15%
8 | CN1CCN(CCCNN)CC1 | 2.05% | -17.1% | -17.6% | 3.55% | -70.6% | -30.1%
9 | CC1=NN2C(c3ccc(C)cc3)=CSC2=NC(C)(C)C1 | 20.6% | -1.45% | 2.45% | 19.8% | 5% | -1.1%
10 | CC1=C(CCC(=O)O)c2cc3nc(cc4[nH]c(cc5[nH]c(cc1n2)c(C)c5C(C)O)c(C)c4C(C)O)C(C)=C3CCC(=O)O (stereo unspecified) | 12.4% | 5.2% | 7.7% | 29.8% | 21.6% | 1.65%
11 | NC(N)=NS(=O)(=O)c1ccc(Nc2c3ccccc3nc3c(C(=O)NNCCO)cccc23)cc1 | -10.1% | -2.85% | 25.6% | -7.7% | 15.9% | -1.65%
12 | CCCCc1c2c([n+]([O-])c3c1CCCC3)CCCC2 | 29.4% | 30.3% | 54.1% | -11.2% | 17.2% | 20.1%
13 | CN(C)P1(=O)N(c2ccc(Cl)cc2)P(=O)(N(C)C)N1c1ccc(Cl)cc1 (stereo unspecified) | -14.2% | -35.6% | -13.1% | 2% | -25% | -13.3%
14 | COc1ccc(-c2nc(N)nc3c2CN(CCCC(=O)O)C3=O)cc1 | -4.65% | 30.3% | -4.25% | -30.8% | 9.3% | -10.4%
15 | O=[N+]([O-])c1ccc(-c2nc3ccc(Cl)cc3[nH]2)cc1 | -16.1% | 30.9% | 25.2% | 21.9% | 9.55% | 44.5%
16 | CCOC(=O)/C(C#N)=C/Nc1ccncc1 | 2.95% | -12.4% | 16.2% | 11.6% | 4.25% | 16%
17 | CSc1nc(NCc2ccc(Cl)cc2)c2[nH]c(C)nc2n1 | 7.7% | -13.6% | 18.4% | -3% | 20.1% | 6.45%
18 | CC(=O)OCC1OC(n2c(Br)nc3c(N)ncnc32)C(O)C1O (stereo unspecified) | -3.35% | -4.5% | -16.4% | -12.2% | -0.7% | -29.4%
19 | CCOC(CCC#N)c1ccc(C)cc1 (stereo unspecified) | 10.2% | 5.65% | 34.1% | 25.2% | 0.8% | 22.3%
20 | COc1cc2c(c(Cl)c1O)C(=O)OC2 | -4.25% | -7.8% | 12.8% | 3.55% | -6.8% | 17.4%
21 | CCOC(=O)c1nc2ccccc2nc1NCc1ccc(Cl)cc1Cl | 6.45% | 19% | -24.7% | 8% | -16.6% | -30.9%

Row | Structure (SMILES) | growth inhibition [1] | growth inhibition [2] | growth inhibition [3] | growth inhibition [4] | growth inhibition [5] | growth inhibition [6]
22 | CCC[CH2][Sn]([CH2]CCC)([O]C(=O)c1ccc(OC)c(OC)c1OC)[O][Sn]([CH2]CCC)([CH2]CCC)[O]C(=O)c1ccc(OC)c(OC)c1OC | 85.7% (active) | 85% (active) | 86.3% (active) | 85.2% (active) | 87.2% (active) | 86.3% (active)
23 | Cc1nc2ccccc2nc1CC(O)(c1ccccc1)c1cccc2ccccc12 (stereo unspecified) | 55.8% | 18.9% | 37.4% | 26.9% | 13.2% | 38.4%
24 | CCCCCCn1cnc2c(=O)[nH]c(N)nc21 | -2% | 3.5% | -17.2% | -7.05% | -8.65% | -10.2%
25 | Cc1nc(-c2ccccc2)[nH]c(=O)c1Cc1cc2c(cc1O)OCC2 | 21.8% | 6.6% | 6.9% | -12.2% | -7.85% | 8.4%
26 | CC(=O)N(C)Cc1c(O)ccc2ccccc12 | -7.25% | -21.2% | -9.9% | -9.4% | -2.25% | 12.7%
27 | C=C1C(OC(=O)/C=C/c2ccccc2)CC(OC(C)=O)C2(C)C1CC1CC(OC(C)=O)C(C)=C(C(OC(C)=O)C2OC(C)=O)C1(C)C (stereo unspecified) | 38.5% | 6.35% | 14.1% | 21.4% | 25.4% | 24.5%
28 | C/C(=N\NC(=O)CC(=O)N(C(=O)c1ccc(Cl)cc1)c1ccc(C)cc1)c1ccccc1O | -2.05% | -26% | -10.2% | 5.9% | -1.3% | -29.6%
29 | CCOC1CCC(C(C)=O)C(C#N)(C#N)C1(C#N)C#N (stereo unspecified) | 38.1% | -9.55% | -21.6% | -7.35% | -37.9% | -42.5%
30 | CC(=O)N[C@]1(C)CCC2C[C@H]1C(C)=NC2(C)C | -5.55% | 4.05% | -2.5% | 12.2% | 1.3% | -14.4%
31 | COc1ccc(C(=O)c2cc(OC)c(OC)c(OC)c2)cc1OC | -21.9% | -27.2% | -13.8% | 0.3% | 7.45% | -10.4%
32 | O=C(CCC1CCCCC1=O)c1ccc(Br)cc1 (stereo unspecified) | 6.2% | -15.8% | 12.7% | -6.95% | -6.55% | -10.2%
33 | Nc1ccc2ccc3ccc(N)nc3c2n1 | 36% | 38% | 40.7% | -1.8% | 44.1% | 17.1%
34 | Nc1ccc(S(=O)(=O)O)cc1Cl | -12.5% | -12% | -5.25% | -9.9% | -10.4% | -3.5%
35 | CC1CC=CCC1C1OCCO1 (stereo unspecified) | 3.95% | 1.6% | 3.45% | 10.2% | 16.4% | -2.7%
36 | C=C1C(=O)O[C@@H]2[C@H]3O[C@]3(C)CCC=C(C)CC[C@@H]12 | -2.7% | -7.05% | 2.15% | 9.05% | -11.8% | -6.75%
37 | c1ccc2c(c1)c1ccccc1n2Cn1c2ccccc2c2ccccc21 | -1.1% | -1.2% | -48.5% | -27.9% | 11.3% | 4.85%
38 | CCS(=O)(=O)CC(C)O (stereo unspecified) | 13.7% | -11.3% | -4.2% | 10.1% | 11% | -7.95%
39 | C/C(=N/O)c1sc(-c2nc(C)c(/C(C)=N\O)s2)nc1C | -1.7% | -19.3% | 4.7% | 4.85% | -6.6% | 3.05%
40 | CN(C(=S)NNC(=O)C1CCC(=O)N1)c1ccccc1 (stereo unspecified) | 23.2% | -2% | 3.3% | 13.7% | 21.4% | 26.9%
41 | CCOC(=O)NC(Nc1ccc(C(=O)O)cc1)(C(F)(F)F)C(F)(F)F | -5.75% | -10.8% | -38.5% | 18.6% | 4.65% | 11.4%
